Results taken from PubChem BioAssay (NCATS).
Values joined by “and” are separate entries in the source; they are usually repeats but may differ in a detail not shown here. Equal values may be shown once. A number with no mark means an inactive call. Records with an inconclusive call do not appear. The source holds several records for some structures; these can differ, active in one and inactive in another. Active and inactive are the calls of the source. Unless noted, the call rests on the fitted dose curve; in most records, active means well fitted curve in the direction sought with a large enough effect; inconclusive means small, poorly fitted or top-dose-only effect, or another doubt; inactive means no such curve, though single readings can be large; an effect the other way counts as inactive or inconclusive.

Experiments:
Tov-21-G = test: Primary qHTS to identify gynecologic anti-cancer compounds using libraries of approved drugs and bioactive compounds (AID 1345084); details: Gynecologic cancer cell panel viability, ATPlite luminescence, 48 h; series mostly up to 57.5 µM; further: on the % scale 0 is the no-effect control and ±100 the full control effect; nearly all actives have a fitted effect of over 55% in size
Procedure, shortened: (§1)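 Measured: luminescence after ATPlite addition (15 min, RT). Exposure: 48 h, 37 C, 5% CO2.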

Tov112D = test: as above; details: Gynecologic cancer cell panel viability, ATPlite luminescence, 48 h; series mostly up to 57.5 µM
Procedure, shortened: as §1

[1] = Drug repurposing screens with cells derived from glioblastoma tumor samples (AID 1345199); details: GBM patient neurospheres viability, ATP luminescence, 48 h; further: nearly all actives have a fitted effect of over 40% in size; further: potency means the concentration at half of the fitted maximal effect; on activity, negative = cell killing: on the % scale 0 is the no-effect control and ±100 the full control effect
Procedure, shortened: (§2)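 Four patient lines of CD133+ GBM neurospheres were screened at several concentrations; hits were retested in those lines plus three slower-growing GBM lines, using 48-hour treatment and ATP-based viability.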

astro = test: as above; details: viability, ATP luminescence, 48 h; series mostly up to 45.9 µM
Procedure, shortened: as §2

[2] = target: Nuclear receptor subfamily 1 group I member 2 (Rattus norvegicus) (UniProt Q9R1A7); test: qHTS assay for small molecule activators of the rat pregnane X receptor (rPXR) signaling pathway (AID 651751; call rule not given here; further: 0% is about no effect); details: rPXR reporter cells, luciferase (One-Glo), 24 h
[3] = qHTS assay for small molecule activators of the human pregnane X receptor (PXR) signaling pathway (AID 720659; call rule not given here; further: 0% is about no effect)
[4] = at 45.9 µM (top of the series), tumour line B
[5] = at 45.9 µM (top of the series), tumour line D
[6] = at 46.1 µM (top of the series), tumour line C
[7] = at 46 µM (top of the series), tumour line A
[8] = at 20 µM (top of the series), tumour line C
[9] = at 21.2 µM (top of the series), tumour line B
[10] = at 21.2 µM (top of the series), tumour line D
[11] = at 21.3 µM (top of the series), tumour line A

Sequence of Nuclear receptor subfamily 1 group I member 2 (Rattus norvegicus) (Q9R1A7 whole entry, looked up): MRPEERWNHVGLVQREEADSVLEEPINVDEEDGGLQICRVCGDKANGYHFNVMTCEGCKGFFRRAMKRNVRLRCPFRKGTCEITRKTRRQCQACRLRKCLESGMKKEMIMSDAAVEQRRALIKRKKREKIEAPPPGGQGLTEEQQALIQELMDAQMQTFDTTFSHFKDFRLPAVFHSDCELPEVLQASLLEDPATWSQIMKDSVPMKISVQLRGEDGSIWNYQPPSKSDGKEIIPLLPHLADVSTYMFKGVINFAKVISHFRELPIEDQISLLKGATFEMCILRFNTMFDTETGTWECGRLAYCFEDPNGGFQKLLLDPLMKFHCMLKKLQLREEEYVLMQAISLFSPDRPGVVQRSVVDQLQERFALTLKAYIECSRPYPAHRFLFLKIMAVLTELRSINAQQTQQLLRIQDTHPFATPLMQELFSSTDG

SMILES: CC(=O)SCC(CC(=O)c1ccc(C)cc1)C(=O)O (centres undefined)
- Potency (Tov-21-G): inactive
- Potency (Tov112D): inactive
- activity, negative = cell killing [1, 4]: -14.9%
- activity, negative = cell killing [1, 5]: -21.8%
- activity, negative = cell killing [1, 6]: 1.92%

SMILES: CCCCCCCCCCCC(=O)[O][Sn]([CH2]CCC)([CH2]CCC)[O]C(=O)CCCCCCCCCCC
- Potency (Tov-21-G): inactive
- Potency (Tov112D): inactive
- activity, negative = cell killing [1, 4]: -6.49%
- activity, negative = cell killing [1, 5]: -3.33%
- activity, negative = cell killing [1, 7]: -28.7%
- activity, negative = cell killing [1, 6]: -3.83%
- Potency (astro): inactive

SMILES: CC1(C)S[C@@H]2[C@H](NC(=O)[C@H](N)c3ccc(O)cc3)C(=O)N2[C@H]1C(=O)O
- Potency (Tov-21-G): inactive
- Potency (Tov112D): inactive
- activity, negative = cell killing [1, 4]: 2.03%
- activity, negative = cell killing [1, 5]: 3.17%
- activity, negative = cell killing [1, 7]: -16.6%
- activity, negative = cell killing [1, 6]: -0.658%
- Potency (astro): inactive

SMILES: Cc1onc(-c2c(F)cccc2Cl)c1C(=O)N[C@@H]1C(=O)N2[C@@H]1SC(C)(C)[C@@H]2C(=O)O
- Potency (Tov-21-G): inactive
- Potency (Tov112D): inactive
- activity, negative = cell killing [1, 4]: -10.7% and -14.2%
- activity, negative = cell killing [1, 5]: 14.3% and -22.2%
- activity, negative = cell killing [1, 7]: -14.1% and -18%
- activity, negative = cell killing [1, 6]: 9.01% and 7.31%

SMILES: Nc1cc(-c2ccncc2)c[nH]c1=O
- Potency (Tov-21-G): inactive
- Potency (Tov112D): inactive
- activity, negative = cell killing [1, 4]: -15%
- activity, negative = cell killing [1, 5]: 3.16%
- activity, negative = cell killing [1, 7]: -22.8%
- activity, negative = cell killing [1, 6]: -16.3%
- Potency (astro): inactive
- max response [2]: -2.86%
- outcome [3]: inactive

SMILES: CCOC(=O)c1ccccc1O
- Potency (Tov-21-G): inactive
- Potency (Tov112D): inactive
- activity, negative = cell killing [1, 4]: -4.37% and -22.2%
- activity, negative = cell killing [1, 5]: -0.79% and -11.1%
- activity, negative = cell killing [1, 7]: -24.1%
- activity, negative = cell killing [1, 6]: -28.6% and -1.56%

SMILES: CC1(C)[C@@H](O)CC[C@]2(C)[C@H]3C(=O)C=C4[C@@H]5C[C@@](C)(C(=O)O)CC[C@]5(C)CC[C@@]4(C)[C@]3(C)CC[C@@H]12
- Potency (Tov-21-G): inactive
- Potency (Tov112D): inactive
- activity, negative = cell killing [1, 4]: -26.1% and -10.2%
- activity, negative = cell killing [1, 5]: 9.17% and -11.9%
- activity, negative = cell killing [1, 6]: -0.581% and -19.2%

SMILES: CCOc1ccc2nc(S(N)(=O)=O)sc2c1
- Potency (Tov-21-G): inactive
- Potency (Tov112D): inactive
- activity, negative = cell killing [1, 4]: -0.995%
- activity, negative = cell killing [1, 5]: -17.7%
- activity, negative = cell killing [1, 6]: 1.48%

SMILES: COc1cc(/C=C/C(=O)N2CCN(CC(=O)N3CCCC3)CC2)cc(OC)c1OC
- Potency (Tov-21-G): inactive
- Potency (Tov112D): inactive
- activity, negative = cell killing [1, 4]: -11%
- activity, negative = cell killing [1, 5]: -1.45%
- activity, negative = cell killing [1, 7]: -40.7%
- activity, negative = cell killing [1, 6]: -18.6%

SMILES: CCCOC(=O)c1ccc(O)cc1
- Potency (Tov-21-G): inactive
- Potency (Tov112D): inactive
- activity, negative = cell killing [1, 4]: -2.89%
- activity, negative = cell killing [1, 5]: -17.2%
- activity, negative = cell killing [1, 6]: -7.69%
- activity, negative = cell killing ([1]; at 91.6 µM (top of the series), tumour line B): -21%
- activity, negative = cell killing ([1]; at 91.6 µM (top of the series), tumour line D): -29.2%
- activity, negative = cell killing ([1]; at 99.2 µM (top of the series), tumour line C): -27.8%
- Potency ([1]; tumour line A): 35.5 µM (active)
- Potency (astro): inactive
- max response [2]: -2.03% and 0.0614% and -3.63%

SMILES: O=C(OCc1ccccc1)c1ccccc1
- Potency (Tov-21-G): inactive
- Potency (Tov112D): inactive
- activity, negative = cell killing [1, 4]: -4.23%
- activity, negative = cell killing [1, 5]: -19%
- activity, negative = cell killing [1, 7]: -13.2%
- activity, negative = cell killing [1, 6]: -10.1%
- Potency (astro): inactive
- max response [2]: -3.55%
- outcome [3]: inactive

SMILES: CCCCCCCCCCCCCCCC(=O)OC(C)C
- Potency (Tov-21-G): inactive
- Potency (Tov112D): inactive
- activity, negative = cell killing [1, 4]: -2.41%
- activity, negative = cell killing [1, 5]: -2.14%
- activity, negative = cell killing [1, 7]: -26.7%
- activity, negative = cell killing [1, 6]: 4.29%
- Potency (astro): inactive
- max response [2]: -0.444%
- outcome [3]: inactive

SMILES: O=C(O)Cc1cccc(-c2cc(CCCCCCc3ccc(O[C@H]4O[C@H](CO)[C@@H](O)[C@H](O)[C@@H]4O)c(-c4cccc(CC(=O)O)c4)c3)ccc2O[C@H]2O[C@H](CO)[C@@H](O)[C@H](O)[C@@H]2O)c1
- activity change, negative = cytotoxicity (Tov-21-G): 4.72% [at 0.462 µM]
- activity change, negative = cytotoxicity (Tov112D): 13.8% [at 0.462 µM]
- activity, negative = cell killing [1, 4]: -15%
- activity, negative = cell killing [1, 5]: -11.6%
- activity, negative = cell killing [1, 7]: -35.4%
- activity, negative = cell killing [1, 6]: 0.695%

SMILES: CN(C)[C@@H]1C(=O)C(C(=O)NCN2CCCC2)=C(O)[C@@]2(O)C(=O)C3=C(O)c4c(O)cccc4[C@@](C)(O)C3C[C@@H]12 (some centres undefined)
- Potency (Tov-21-G): inactive
- Potency (Tov112D): inactive
- activity, negative = cell killing [1, 8]: -9.38%
- activity, negative = cell killing [1, 9]: -5.39%
- activity, negative = cell killing [1, 10]: 11.2%
- activity, negative = cell killing [1, 11]: -7.96%
- activity, negative = cell killing [1, 4]: -10.2%
- activity, negative = cell killing [1, 5]: -31.8%
- activity, negative = cell killing [1, 6]: 27.9%
- Potency (astro): inactive

SMILES: Cc1c(N)c(=O)n(-c2ccccc2)n1C
- Potency (Tov-21-G): inactive
- Potency (Tov112D): inactive
- activity, negative = cell killing [1, 8]: -1.09%
- activity, negative = cell killing [1, 9]: -6%
- activity, negative = cell killing [1, 10]: -16.4%
- activity, negative = cell killing [1, 11]: -17.4%

SMILES: Cc1[nH]cnc1CN1CCc2c(c3ccccc3n2C)C1=O
- Potency (Tov-21-G): inactive
- Potency (Tov112D): inactive
- activity, negative = cell killing [1, 4]: -8.52%
- activity, negative = cell killing [1, 5]: -4.04%
- activity, negative = cell killing [1, 6]: -28.6%
- Potency ([1]; tumour line A): 10 µM (active)

SMILES: O=C(O)[C@H](CC(=O)N1C[C@H]2CCCC[C@H]2C1)Cc1ccccc1
- Potency (Tov-21-G): inactive
- Potency (Tov112D): inactive
- activity, negative = cell killing [1, 4]: -13.2%
- activity, negative = cell killing [1, 5]: -11.7%
- activity, negative = cell killing [1, 7]: -25.9%
- activity, negative = cell killing [1, 6]: -20.5%
- Potency (astro): inactive

SMILES: C=CCCCCCCCCC(=O)O
- Potency (Tov-21-G): inactive
- Potency (Tov112D): inactive
- activity, negative = cell killing [1, 4]: -14.2%
- activity, negative = cell killing [1, 5]: -8.73%
- activity, negative = cell killing [1, 7]: -10.4%
- activity, negative = cell killing [1, 6]: 6.77%
- Potency (astro): inactive
- max response [2]: 0.475%
- outcome [3]: inactive
